In the supplement of paper PMC10849652:
The full data set covers some 7,900 targets. This sample favours those with a hit. About 0.6% of all pairs of compound and target were hits. A number with no mark means an inactive call.

Experiments:
Assay in all cases: log2 fold change, soluble protein after heating vs DMSO (PISA); higher = thermal stabilisation; K562 cells, 10 uM, 30 min; active = over 0.2 and 3.5 SD of the protein, either way, in both replicates (recomputed)
erlotinib = compound: C#Cc1cccc(Nc2ncnc3cc(OCCOC)c(OCCOC)cc23)c1 [erlotinib]
Method in brief: (§1)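 Aliquots of K562 cells (2×10^6 cells/mL) treated with 10 μM compound for 30 min were heated for 3 min over 48°C-58°C. After pooling and extraction in PBS with 0.5% NP-40 at 4°C, soluble protein from a 21,000xg, 90 min spin was quantified by TMTpro 16plex LC-MS/MS with channel sums equalised. Thermal stability is expressed against control samples, from duplicates, as a log2 fold change.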

[1] = compound: C/C(=N\NC(=O)C1=CC(=CC=C1)S(=O)(=O)N2CCOCC2)/C3=C(C=CC(=C3)Cl)O
Method in brief: as §1

[2] = compound: C1=CC(=C(C=C1Cl)C2=NC3=NC=CN=C3C(=N2)NC4=CC=NC=C4)F
Method in brief: as §1

[3] = compound: C1=CC(=CC=C1C2=NC3=C(N2)C=C(C=C3)C(=O)N)OC4=CC=C(C=C4)Cl
Method in brief: as §1

[4] = compound: C1=CC2=C(C=CC(=C2)/C=C\3/C(=O)NC(=NCC4=CC=CS4)S3)N=C1
Method in brief: as §1

[5] = compound: C1=CC2=NC=CN=C2C=C1/C=C/3\C(=O)NC(=O)S3
Method in brief: as §1

[6] = compound: C1=CC=C(C=C1)C2=NC(=C(N2)C3=CC=NC=C3)C4=CC(=C(C=C4)Cl)O
Method in brief: as §1

[7] = compound: C1=CC=C2C(=C1)C3=NNC4=CC=CC(=C43)C2=O
Method in brief: as §1

[8] = compound: C1CCN(C1)C(=O)NC2=CC=CC(=C2)NC3=NC=C(C(=N3)NCCC4=CN=CN4)Br
Method in brief: as §1

[9] = compound: C1CN(CCC1(CC2=CC=C(C=C2)Cl)N)C3=NC=NC4=C3C=CN4
Method in brief: as §1

IRAK-1-4 Inhibitor I = compound: C1COCCN1CCN2C3=CC=CC=C3N=C2NC(=O)C4=CC(=CC=C4)[N+](=O)[O-] [IRAK-1-4 Inhibitor I]
Method in brief: as §1

ibrutinib = compound: C=CC(=O)N1CCC[C@@H](n2nc(-c3ccc(Oc4ccccc4)cc3)c3c(N)ncnc32)C1 [ibrutinib]
Method in brief: as §1

[10] = compound: CC(=O)c1cnc2ccc(-c3cc(Cl)c(O)c(Cl)c3)nc2c1N[C@H]1CC[C@H](CN(C)C)CC1
Method in brief: as §1

ralimetinib = compound: CC(C)(C)Cn1c(N)nc2ccc(-c3[nH]c(C(C)(C)C)nc3-c3ccc(F)cc3)nc21 [ralimetinib]
Method in brief: as §1

[11] = compound: CC(C)(O)CC(=O)NCCn1ccc2ncnc(Nc3ccc(Oc4cccc(C(F)(F)F)c4)c(Cl)c3)c21
Method in brief: as §1

[12] = compound: CC(C)C1=C2N=C(C=C(N2N=C1)NCC3=CC=CC=C3)NCCCCCCN
Method in brief: as §1

[13] = compound: CC(C)C[C@@H](C=O)NC(=O)[C@H](CC(C)C)NC(=O)[C@H](CC(C)C)NC(=O)OCc1ccccc1
Method in brief: as §1

pinometostat = compound: CC(C)N(C[C@H]1O[C@@H](n2cnc3c(N)ncnc32)[C@H](O)[C@@H]1O)[C@H]1C[C@@H](CCc2nc3cc(C(C)(C)C)ccc3[nH]2)C1 [pinometostat]
Method in brief: as §1

[14] = compound: CC1=C(C(CC(=O)N1)C2=CC=C(C=C2)C(F)(F)F)C(=O)NC3=C(C=C4C(=C3)C=NN4)F
Method in brief: as §1

[15] = compound: CC1=C(C2=C(C=C1)C(=O)C3=CC=CC=C3N2CCCN)C
Method in brief: as §1

Sequence of UniProt Q13685 (Q13685 whole entry, looked up): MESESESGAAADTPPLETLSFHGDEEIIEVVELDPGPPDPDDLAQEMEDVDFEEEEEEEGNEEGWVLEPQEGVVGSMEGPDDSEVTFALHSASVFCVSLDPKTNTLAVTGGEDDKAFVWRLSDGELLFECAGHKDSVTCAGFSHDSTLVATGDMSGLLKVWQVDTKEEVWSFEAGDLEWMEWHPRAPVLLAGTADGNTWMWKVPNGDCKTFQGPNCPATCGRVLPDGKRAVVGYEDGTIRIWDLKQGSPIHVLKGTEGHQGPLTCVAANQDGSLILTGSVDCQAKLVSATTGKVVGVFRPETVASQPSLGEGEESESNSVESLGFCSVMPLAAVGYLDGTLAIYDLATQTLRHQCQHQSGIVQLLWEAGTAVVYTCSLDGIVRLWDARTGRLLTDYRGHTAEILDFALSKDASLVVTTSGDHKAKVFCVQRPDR
Sequence of UniProt P53680 (P53680 whole entry, looked up): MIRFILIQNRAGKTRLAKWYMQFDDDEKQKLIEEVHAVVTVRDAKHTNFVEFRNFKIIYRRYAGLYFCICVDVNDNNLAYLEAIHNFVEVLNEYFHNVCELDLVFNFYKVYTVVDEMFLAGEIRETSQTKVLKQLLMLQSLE
Sequence of UniProt O00244 (O00244 whole entry, looked up): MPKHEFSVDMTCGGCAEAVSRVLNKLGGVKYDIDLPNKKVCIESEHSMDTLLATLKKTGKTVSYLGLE
Sequence of UniProt P11310 (P11310 whole entry, looked up): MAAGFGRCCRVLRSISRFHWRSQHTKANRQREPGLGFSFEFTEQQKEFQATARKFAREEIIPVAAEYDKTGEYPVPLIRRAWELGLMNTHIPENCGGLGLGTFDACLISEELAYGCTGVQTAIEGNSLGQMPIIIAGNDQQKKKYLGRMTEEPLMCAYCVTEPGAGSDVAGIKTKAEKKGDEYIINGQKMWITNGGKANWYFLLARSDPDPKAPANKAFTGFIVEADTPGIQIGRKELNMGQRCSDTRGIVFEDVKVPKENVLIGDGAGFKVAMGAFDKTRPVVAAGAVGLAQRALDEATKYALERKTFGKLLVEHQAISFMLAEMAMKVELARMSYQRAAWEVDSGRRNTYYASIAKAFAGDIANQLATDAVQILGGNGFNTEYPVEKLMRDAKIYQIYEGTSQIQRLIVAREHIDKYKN
Sequence of UniProt Q8WUW1 (Q8WUW1 whole entry, looked up): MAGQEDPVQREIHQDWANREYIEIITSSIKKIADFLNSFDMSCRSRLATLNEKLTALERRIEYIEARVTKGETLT
Sequence of UniProt P56211 (P56211 whole entry, looked up): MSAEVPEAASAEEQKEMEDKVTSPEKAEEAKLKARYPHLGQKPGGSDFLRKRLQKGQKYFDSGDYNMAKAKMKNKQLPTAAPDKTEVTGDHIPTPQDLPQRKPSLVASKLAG
Sequence of UniProt Q9NQ11 (Q9NQ11 whole entry, looked up): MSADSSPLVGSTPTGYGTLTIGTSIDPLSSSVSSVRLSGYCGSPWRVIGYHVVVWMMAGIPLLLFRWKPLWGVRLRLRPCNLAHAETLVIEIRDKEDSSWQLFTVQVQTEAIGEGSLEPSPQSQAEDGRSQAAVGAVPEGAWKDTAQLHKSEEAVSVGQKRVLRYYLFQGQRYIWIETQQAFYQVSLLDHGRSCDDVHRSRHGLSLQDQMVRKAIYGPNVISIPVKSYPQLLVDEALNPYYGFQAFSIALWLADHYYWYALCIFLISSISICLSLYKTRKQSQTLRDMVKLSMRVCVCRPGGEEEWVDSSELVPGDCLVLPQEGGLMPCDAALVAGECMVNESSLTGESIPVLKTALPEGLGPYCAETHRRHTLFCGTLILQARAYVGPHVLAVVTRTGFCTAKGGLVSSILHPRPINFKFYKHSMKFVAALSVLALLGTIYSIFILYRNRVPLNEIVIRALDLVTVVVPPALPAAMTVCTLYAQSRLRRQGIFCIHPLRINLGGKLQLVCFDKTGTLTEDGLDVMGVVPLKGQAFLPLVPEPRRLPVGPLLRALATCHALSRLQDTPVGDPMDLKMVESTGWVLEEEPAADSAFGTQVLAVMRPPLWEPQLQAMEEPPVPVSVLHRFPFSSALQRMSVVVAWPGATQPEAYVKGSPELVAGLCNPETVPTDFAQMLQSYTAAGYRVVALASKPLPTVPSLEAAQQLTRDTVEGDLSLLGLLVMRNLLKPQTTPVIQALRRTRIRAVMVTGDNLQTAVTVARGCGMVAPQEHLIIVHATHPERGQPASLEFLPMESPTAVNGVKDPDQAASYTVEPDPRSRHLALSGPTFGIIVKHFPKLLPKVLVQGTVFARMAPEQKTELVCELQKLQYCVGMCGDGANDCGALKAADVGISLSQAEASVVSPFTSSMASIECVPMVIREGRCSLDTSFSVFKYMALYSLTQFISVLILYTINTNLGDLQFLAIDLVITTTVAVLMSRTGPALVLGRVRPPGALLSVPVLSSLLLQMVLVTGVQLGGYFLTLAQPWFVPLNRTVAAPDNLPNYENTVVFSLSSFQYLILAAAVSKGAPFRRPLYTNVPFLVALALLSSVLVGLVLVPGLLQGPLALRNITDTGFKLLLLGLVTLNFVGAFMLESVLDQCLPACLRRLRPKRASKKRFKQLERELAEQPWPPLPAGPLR
Sequence of UniProt P30043 (P30043 whole entry, looked up): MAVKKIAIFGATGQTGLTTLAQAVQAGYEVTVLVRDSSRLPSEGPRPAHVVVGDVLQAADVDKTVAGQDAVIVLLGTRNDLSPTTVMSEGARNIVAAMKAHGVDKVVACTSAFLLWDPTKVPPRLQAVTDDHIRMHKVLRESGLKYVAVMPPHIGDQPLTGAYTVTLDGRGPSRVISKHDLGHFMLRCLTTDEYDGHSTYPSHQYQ
Sequence of UniProt Q9NYF8 (Q9NYF8 whole entry, looked up): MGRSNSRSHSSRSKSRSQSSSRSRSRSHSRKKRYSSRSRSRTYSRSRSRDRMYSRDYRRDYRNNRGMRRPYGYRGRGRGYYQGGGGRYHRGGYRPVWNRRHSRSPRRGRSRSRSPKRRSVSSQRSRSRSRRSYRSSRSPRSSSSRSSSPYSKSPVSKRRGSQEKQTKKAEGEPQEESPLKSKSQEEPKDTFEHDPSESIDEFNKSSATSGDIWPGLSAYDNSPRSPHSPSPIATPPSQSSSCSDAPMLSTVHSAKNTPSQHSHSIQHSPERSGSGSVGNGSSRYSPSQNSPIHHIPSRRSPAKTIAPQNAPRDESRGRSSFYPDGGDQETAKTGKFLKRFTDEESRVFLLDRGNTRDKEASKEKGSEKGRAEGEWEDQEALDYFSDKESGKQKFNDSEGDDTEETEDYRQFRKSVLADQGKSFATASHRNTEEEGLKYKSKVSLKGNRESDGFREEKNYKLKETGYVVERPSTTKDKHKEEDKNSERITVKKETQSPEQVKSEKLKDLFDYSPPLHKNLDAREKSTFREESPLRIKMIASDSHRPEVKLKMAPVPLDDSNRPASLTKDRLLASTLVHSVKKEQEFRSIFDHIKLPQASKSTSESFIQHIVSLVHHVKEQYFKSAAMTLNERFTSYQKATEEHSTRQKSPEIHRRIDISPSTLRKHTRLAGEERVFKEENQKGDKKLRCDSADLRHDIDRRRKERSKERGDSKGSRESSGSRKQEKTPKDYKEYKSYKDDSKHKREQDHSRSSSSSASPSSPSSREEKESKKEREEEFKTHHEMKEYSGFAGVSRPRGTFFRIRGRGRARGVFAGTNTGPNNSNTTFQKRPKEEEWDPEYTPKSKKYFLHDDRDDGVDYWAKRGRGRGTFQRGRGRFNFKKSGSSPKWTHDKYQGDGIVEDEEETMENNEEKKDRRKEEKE
Sequence of UniProt Q9H845 (Q9H845 whole entry, looked up): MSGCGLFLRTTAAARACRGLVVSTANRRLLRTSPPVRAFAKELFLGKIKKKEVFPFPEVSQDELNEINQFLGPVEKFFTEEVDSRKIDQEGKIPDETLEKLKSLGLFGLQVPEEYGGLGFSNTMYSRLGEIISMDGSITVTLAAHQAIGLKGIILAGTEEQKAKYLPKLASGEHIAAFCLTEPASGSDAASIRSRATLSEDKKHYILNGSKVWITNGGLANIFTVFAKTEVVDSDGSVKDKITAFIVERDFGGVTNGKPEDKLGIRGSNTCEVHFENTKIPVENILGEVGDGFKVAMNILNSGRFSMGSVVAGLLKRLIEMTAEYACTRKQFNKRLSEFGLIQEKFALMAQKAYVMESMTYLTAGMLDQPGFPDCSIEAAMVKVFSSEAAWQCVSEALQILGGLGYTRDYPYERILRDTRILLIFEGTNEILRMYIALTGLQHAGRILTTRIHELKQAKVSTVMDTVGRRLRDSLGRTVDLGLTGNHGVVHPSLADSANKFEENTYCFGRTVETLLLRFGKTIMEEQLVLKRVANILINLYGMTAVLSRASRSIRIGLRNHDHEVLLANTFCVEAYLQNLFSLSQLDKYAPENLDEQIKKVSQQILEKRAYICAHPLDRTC
Sequence of UniProt O95433 (O95433 whole entry, looked up): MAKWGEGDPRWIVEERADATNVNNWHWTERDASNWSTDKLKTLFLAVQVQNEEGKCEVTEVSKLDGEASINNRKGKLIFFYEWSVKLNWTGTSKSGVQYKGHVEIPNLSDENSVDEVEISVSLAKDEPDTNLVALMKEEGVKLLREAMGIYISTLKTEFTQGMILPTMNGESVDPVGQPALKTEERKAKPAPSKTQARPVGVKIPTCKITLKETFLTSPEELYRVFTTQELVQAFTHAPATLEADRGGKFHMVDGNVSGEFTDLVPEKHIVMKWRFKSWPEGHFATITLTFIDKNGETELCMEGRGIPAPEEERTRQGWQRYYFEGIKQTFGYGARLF
Sequence of UniProt Q8TDN6 (Q8TDN6 whole entry, looked up): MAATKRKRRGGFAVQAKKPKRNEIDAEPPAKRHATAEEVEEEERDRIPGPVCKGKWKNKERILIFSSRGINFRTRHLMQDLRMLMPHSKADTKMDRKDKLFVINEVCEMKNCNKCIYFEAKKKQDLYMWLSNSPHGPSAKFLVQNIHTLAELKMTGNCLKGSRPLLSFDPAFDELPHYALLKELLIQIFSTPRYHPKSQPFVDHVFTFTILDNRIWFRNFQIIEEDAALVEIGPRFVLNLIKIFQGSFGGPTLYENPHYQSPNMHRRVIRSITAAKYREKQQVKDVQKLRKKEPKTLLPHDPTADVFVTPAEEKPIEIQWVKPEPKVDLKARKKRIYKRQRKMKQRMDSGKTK

Row | Target | log2 fold change (erlotinib) | log2 fold change [1] | log2 fold change [2] | log2 fold change [3] | log2 fold change [4] | log2 fold change [5] | log2 fold change [6] | log2 fold change [7] | log2 fold change [8] | log2 fold change [9] | log2 fold change (IRAK-1-4 Inhibitor I) | log2 fold change (ibrutinib) | log2 fold change [10] | log2 fold change (ralimetinib) | log2 fold change [11] | log2 fold change [12] | log2 fold change [13] | log2 fold change (pinometostat) | log2 fold change [14] | log2 fold change [15]
1 | BCLAF1 (UniProt Q9NYF8) | 0.036 | 0.075 | -0.046 | 0.082 | -0.304 | -0.018 | 0.143 | -0.063 | -0.089 | -0.15 | -0.265 | 0.016 | -0.503 (active) | 0.124 | 0.094 | -0.353 | -0.027 | -0.039 | 0.021 | -0.076
2 | BRIX1 (UniProt Q8TDN6) | -0.093 | -0.05 | -0.415 | -0.089 | 0.003 | 0.046 | -0.046 | -0.167 | 0.017 | -0.387 | -0.1 | -0.011 | 0.021 | 0.133 | 0.091 | 0.137 | 0.041 | 0.361 | -0.051 | -1.43 (active)
3 | AAMP (UniProt Q13685) | 0.025 | -0.032 | 0.006 | -0.003 | 0.042 | 0.074 | -0.007 | 0.003 | -0.006 | 0.085 | 0.007 | 0.023 | 0.064 | 0.031 | 0.04 | -0.051 | -0.02 | 0.007 | 0 | 0.225 (active)
4 | BRD8 (UniProt Q9H0E9) | -0.057 | -0.036 | -0.067 | 0.068 | -0.005 | 0.037 | -0.074 | -0.064 | 0.016 | -0.058 | 0 | -0.014 | -0.009 | -0.022 | -0.012 | -0.013 | 0.098 | 0.001 | 0.03 | -0.019
5 | ARF4 (UniProt P18085) | -0.029 | 0.033 | 0.093 | -0.007 | 0.006 | -0.016 | 0.093 | 0.039 | -0.015 | -0.021 | 0.072 | 0.003 | -0.027 | -0.019 | -0.103 | 0.117 | -0.032 | -0.042 | -0.071 | 0.128
6 | ACADM isoform 2 (UniProt P11310) | -0.015 | 0.014 | 0.013 | 0.149 | 0.044 | 0.002 | 0.059 | -0.001 | 0.008 | 0.067 | 0.028 | 0.034 | -0.013 | -0.068 | -0.043 | 0.051 | -0.001 | -0.085 | -0.006 | 0
7 | BRK1 isoform 2 (UniProt Q8WUW1) | -0.115 | 0.003 | 0.279 | 0.04 | 0.027 | 0.072 | 0.051 | -0.02 | -0.08 | -0.037 | -0.026 | -0.004 | -0.045 | -0.037 | -0.018 | 0.058 | -0.053 | -0.157 | 0.064 | 0.145
8 | ADD2 (UniProt P35612) | 0.008 | -0.011 | 0.025 | 0.004 | -0.004 | 0.022 | 0.012 | -0.005 | 0.004 | 0.016 | 0.04 | 0.009 | -0.172 | -0.021 | -0.004 | 0.042 | -0.024 | -0.015 | 0.01 | 0.029
9 | ATP13A2 (UniProt Q9NQ11) | 0.047 | 0.012 | 0.011 | 0.096 | 0.024 | 0.099 | 0.01 | -0.042 | 0.035 | 0.082 | 0.04 | 0.074 | 0.007 | -0.033 | -0.03 | -0.511 (active) | 0.011 | 0.063 | 0.044 | 0.181
10 | AP2A2 isoform 2 (UniProt O94973) | 0.007 | 0.014 | -0.004 | -0.012 | 0.007 | 0.004 | 0.072 | -0.118 | -0.284 (active) | 0.028 | -0.003 | -0.015 | 0.008 | 0.006 | 0.033 | 0.019 | 0.032 | 0.025 | -0.02 | 0.107
11 | AHSA1 (UniProt O95433) | 0.007 | 0.011 | 0.081 | -0.015 | 0.012 | 0.037 | 0.013 | 0.039 | -0.006 | 0.023 | 0.002 | -0.043 | -0.007 | 0 | -0.022 | -0.038 | -0.008 | -0.045 | 0.003 | 0
12 | ATOX1 (UniProt O00244) | -0.033 | 0.307 | 0.141 | 0.068 | -0.089 | 0.074 | 0.242 | 0.112 | -0.061 | 0.024 | 0.018 | 0.01 | 0.154 | 0.23 | -0.005 | 0.109 | -0.198 | -0.153 | -0.004 | 0.099
13 | ARPP19 (UniProt P56211) | -0.01 | 0.003 | 0.076 | -0.032 | -0.061 | 0.041 | 0.026 | 0.014 | -0.024 | -0.018 | 0.052 | -0.009 | 0 | 0.048 | -0.051 | 0.048 | -0.071 | -0.157 | 0.069 | -0.074
14 | BLVRB (UniProt P30043) | 0.03 | 0.112 | 0.237 (active) | -0.031 | -0.015 | 0.072 | 0.042 | 0.014 | 0.001 | 0.056 | 0.075 | 0.037 | 0.154 | 0.056 | -0.019 | -0.048 | -0.037 | -0.005 | -0.046 | 0.059
15 | AP2S1 (UniProt P53680) | -0.1 | 0.148 | -0.056 | -0.018 | 0.052 | 0.013 | -0.011 | -0.27 (active) | -0.354 (active) | -0.003 | -0.054 | -0.01 | -0.117 | -0.017 | -0.003 | 0.028 | -0.07 | 0.038 | -0.009 | 0.091
16 | ACAD9 (UniProt Q9H845) | -0.002 | 0.025 | 0.054 | 0.015 | 0.035 | 0.032 | 0.026 | -0.002 | -0.002 | 0.029 | 0.01 | 0.005 | -0.041 | -0.034 | 0.007 | 0.002 | -0.036 | -0.028 | -0.012 | 0.028
